Source: PubChem BioAssay (NCATS)
Several values for one entry are separate records, joined by “and”; a condition that tells them apart may be missing. Identical values can stand only once. Records with an inconclusive call do not appear. Where a call stands in place of a potency, no number is given. Activity calls are given as the source filed them. Unless noted, calls follow the shape of the dose curve; as a rule, active = well fitted inhibition curve with a large enough effect; inconclusive = small, poorly fitted or top-dose-only effect; inactive = flat fitted curve, though single readings scatter.

Columns and labels:
[1] = qHTS profiling for inhibitors of Plasmodium falciparum proliferation (AID 504749); also: nearly all actives have a fitted effect of over 60% in size; also: potency is read from the fitted curve at half-maximal effect; details: P. falciparum in erythrocytes, SYBR Green DNA, 72 h
In short: (§1)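 In a 72 h erythrocytic culture (37 C, humidified, 5% CO2) at 2.5% hematocrit and 0.3% starting parasitemia, compounds were tested; SYBR Green I in detergent lysis buffer stained parasite DNA overnight.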

[2] = tested on: 3D7; assay: as above; details: P. falciparum in erythrocytes, SYBR Green DNA, 72 h; series mostly up to 28.7 µM
In short: as §1

[3] = tested on: 7G8; assay: as above; details: P. falciparum in erythrocytes, SYBR Green DNA, 72 h; series mostly up to 28.7 µM
In short: as §1

[4] = tested on: AA1029; assay: as above; details: P. falciparum in erythrocytes, SYBR Green DNA, 72 h; series mostly up to 28.7 µM
In short: as §1

[5] = tested on: AS120; assay: as above; details: P. falciparum in erythrocytes, SYBR Green DNA, 72 h; series mostly up to 28.7 µM
In short: as §1

[6] = tested on: ATS189; assay: as above; details: P. falciparum in erythrocytes, SYBR Green DNA, 72 h; series mostly up to 28.7 µM
In short: as §1

[7] = tested on: ATS95; assay: as above; details: P. falciparum in erythrocytes, SYBR Green DNA, 72 h; series mostly up to 28.7 µM
In short: as §1

[8] = tested on: C2A; assay: as above; details: P. falciparum in erythrocytes, SYBR Green DNA, 72 h; series mostly up to 28.7 µM
In short: as §1

[9] = tested on: CP185; assay: as above; details: P. falciparum in erythrocytes, SYBR Green DNA, 72 h; series mostly up to 28.7 µM
In short: as §1

[10] = qHTS drug screen for cell cycle checkpoint inhibitors in PARPi-resistant BRCA-mutant ovarian cancer cell lines. (AID 1963452; calls by dose curve); details: PEO1/OlaR viability, CellTiter-Glo luminescence, 96 h, stronger effect = lower value
In short: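 PEO1, PEO4 and PEO1/OlaR ovarian cancer cells, 600 per well, exposed 96 h at 37C to a dilution series. Viability read by CellTiter-Glo luminescence, normalized to DMSO and empty wells; activity summarized as Z-AUC.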

[11] = at 28.7 µM (top of the series), parasite line A
[12] = at 28.7 µM (top of the series), parasite line B
[13] = at 12.8 µM (top of the series), parasite line A
[14] = at 12.8 µM (top of the series), parasite line B
[15] = measured here: PEO1 parental Z-AUC

SMILES	activity, negative = inhibition [1, 11]	activity, negative = inhibition [1, 12]	Potency [2]	Potency [3]	Potency [4]	Potency [5]	Potency [6]	Potency [7]	Potency [8]	Potency [9]	activity, negative = inhibition [1, 13]	activity, negative = inhibition [1, 14]	Potency ([1]; parasite line A)	Potency ([1]; parasite line B)	Z-AUC [10]	Z-AUC [10, 15]	Z-AUC ([10]; measured here: PEO4 Z-AUC)
CC(N=C(NC#N)Nc1ccncc1)C(C)(C)C (configuration not stated)	-3.66% (inactive)	-7.16% (inactive)	inactive	inactive	inactive	inactive	inactive	inactive	inactive	inactive	–	–	–	–	–	–	–
CC(=O)Oc1cc(C(C)C)c(OCCN(C)C)cc1C	–	–	inactive	inactive	inactive	inactive	inactive	inactive	inactive	inactive	4.04% (inactive)	-3.15% (inactive)	–	–	–	–	–
OCCN1CCN(CC/C=C2/c3ccccc3Sc3ccc(C(F)(F)F)cc32)CC1	–	–	12.6 µM (active)	3.16 µM (active)	8.91 µM (active)	11.2 µM (active)	7.94 µM (active)	–	–	–	–	–	8.91 µM (active)	11.2 µM (active)	–	–	–
CCN(CC)CCNC(=O)c1ccc(NC(C)=O)cc1	9.9% (inactive)	23.7% (inactive)	inactive	inactive	inactive	inactive	inactive	inactive	inactive	inactive	–	–	–	–	–	–	–
OCCN1CCN(CCCN2c3ccccc3C=Cc3ccccc32)CC1	–	–	11.2 µM (active)	2 µM (active)	4.47 µM (active)	4.47 µM (active)	5.01 µM (active)	5.01 µM (active)	11.2 µM (active)	12.6 µM (active)	–	–	8.91 µM (active)	11.2 µM (active)	–	–	–
CCCOc1ccccc1-c1nc2n[nH]nc2c(=O)[nH]1	-3.13% (inactive)	3.38% (inactive)	inactive	inactive	inactive	inactive	inactive	inactive	inactive	inactive	–	–	–	–	–	–	–
CN=C(NC#N)NCCSCc1nc[nH]c1C	-4.42% (inactive)	-7.15% (inactive)	inactive	inactive	inactive	inactive	inactive	inactive	inactive	inactive	–	–	–	–	–	–	–
CCCCCN(CCCCC)C(=O)C(CCC(=O)O)NC(=O)c1ccc(Cl)c(Cl)c1 (configuration not stated)	16.8% (inactive)	7.13% (inactive)	inactive	inactive	inactive	inactive	inactive	inactive	inactive	inactive	–	–	–	–	–	–	–
NCCCNCCSP(=O)(O)O	8.13% (inactive)	13.6% (inactive)	inactive	inactive	inactive	inactive	inactive	inactive	inactive	inactive	–	–	–	–	–	–	–
COc1ccc([C@@H]2Sc3ccccc3N(CCN(C)C)C(=O)[C@@H]2OC(C)=O)cc1	3.17% (inactive)	7.3% (inactive)	inactive	–	inactive	inactive	inactive	inactive	inactive	inactive	–	–	–	–	1.43 (inactive)	0.963	0.74
CC(=O)[C@@]1(O)CC[C@H]2[C@@H]3CCC4=CC(=O)CC[C@]4(C)[C@H]3CC[C@@]21C	-9.44% (inactive)	1.51% (inactive)	inactive	inactive	inactive	inactive	inactive	inactive	inactive	inactive	–	–	–	–	–	–	–
O=C(O)CN(CCN(CC(=O)O)CC(=O)O)CCN(CC(=O)O)CC(=O)O	7.8% (inactive)	-1.15% (inactive)	inactive	inactive	inactive	inactive	inactive	inactive	inactive	inactive	–	–	–	–	–	–	–
CC(=O)Nc1nnc(S(N)(=O)=O)s1	-9.91% (inactive)	6.59% (inactive)	inactive	inactive	inactive	inactive	inactive	inactive	inactive	inactive	–	–	–	–	–	–	–
NS(=O)(=O)c1cc2c(cc1Cl)NC(C1CC3C=CC1C3)NS2(=O)=O (configuration not stated)	2.38% (inactive)	-3.16% (inactive)	inactive	inactive	inactive	inactive	inactive	inactive	inactive	inactive	–	–	–	–	–	–	–
c1cnc(N2CCN(Cc3ccc4c(c3)OCO4)CC2)nc1	13.8% (inactive)	17.3% (inactive)	inactive	inactive	inactive	inactive	inactive	inactive	inactive	inactive	–	–	–	–	–	–	–
COc1ccc2c(c1OC)C(=O)O[C@@H]2[C@H]1c2c(cc3c(c2OC)OCO3)CCN1C	–	–	–	–	–	–	–	–	–	–	–	–	–	–	0.757 (inactive)	0.922	0.499
Cc1ccc(=O)n(-c2ccccc2)c1	12.4% (inactive)	18.6% (inactive)	inactive	inactive	inactive	inactive	inactive	inactive	inactive	inactive	–	–	–	–	–	–	–
CN(C)CCCN1c2ccccc2Sc2ccccc21	–	–	inactive	3.16 µM (active)	3.16 µM (active)	–	–	–	–	–	8.14% (inactive)	20.7% (inactive)	–	–	–	–	–
CCCN(CCC)C(=O)C(CCC(=O)O)NC(=O)c1ccccc1 (configuration not stated)	–	–	–	–	–	–	–	–	–	–	–	–	–	–	0.987 (inactive)	0.633	0.925
Nc1c2c(nc3ccccc13)CCCC2O (configuration not stated)	-3.4% (inactive)	3.67% (inactive)	inactive	inactive	inactive	inactive	inactive	inactive	inactive	inactive	–	–	–	–	–	–	–

SMILES	activity, negative = inhibition [1, 11]	activity, negative = inhibition [1, 12]	Potency [2]	Potency [3]	Potency [4]	Potency [5]	Potency [6]	Potency [7]	Potency [8]	Potency [9]	activity, negative = inhibition [1, 13]	activity, negative = inhibition [1, 14]	Potency ([1]; parasite line A)	Potency ([1]; parasite line B)	Z-AUC [10]	Z-AUC [10, 15]	Z-AUC ([10]; measured here: PEO4 Z-AUC)
NC(=O)c1ncn([C@@H]2O[C@H](CO)[C@@H](O)[C@H]2O)c1O	9.25% (inactive)	1.87% (inactive)	inactive	inactive	inactive	inactive	inactive	inactive	inactive	inactive	–	–	–	–	1.15 (inactive) and 0.284 (inactive)	0.935 and 0.686	1.08 and 0.519
CN(C)C(=O)Oc1cccc([N+](C)(C)C)c1	4.77% (inactive)	-6.35% (inactive)	inactive	inactive	inactive	inactive	inactive	inactive	inactive	inactive	–	–	–	–	–	–	–
CC(=O)OCC1=C(C(=O)O)N2C(=O)[C@@H](NC(=O)Cc3cccs3)[C@H]2SC1	5.33% (inactive)	13.1% (inactive)	inactive	inactive	inactive	inactive	inactive	inactive	inactive	inactive	–	–	–	–	–	–	–
Cc1nnc(SCC2=C(C(=O)O)N3C(=O)[C@@H](NC(=O)Cn4cnnn4)[C@H]3SC2)s1	11.1% (inactive)	2.94% (inactive)	inactive	inactive	inactive	inactive	inactive	inactive	inactive	inactive	–	–	–	–	–	–	–
CC(C)COCC(CN(Cc1ccccc1)c1ccccc1)N1CCCC1 (configuration not stated)	–	–	inactive	–	–	–	inactive	–	inactive	–	–	–	–	–	1.09 (inactive)	0.789	0.389
C[N+](C)(C)CCCCCCCCCC[N+](C)(C)C	–	–	5.62 µM (active)	5.01 µM (active)	5.62 µM (active)	3.16 µM (active)	4.47 µM (active)	3.16 µM (active)	5.62 µM (active)	4.47 µM (active)	–	–	3.98 µM (active)	1.58 µM (active)	–	–	–
CN(C)CC/C=C1\c2ccccc2COc2ccccc21	0.213% (inactive)	6.5% (inactive)	inactive	12.6 µM (active)	8.91 µM (active)	–	–	–	–	–	–	–	–	–	–	–	–
Cc1cc(C)c(/C=C2\C(=O)Nc3ccccc32)[nH]1	2.71% (inactive)	10.1% (inactive)	inactive	inactive	inactive	inactive	inactive	inactive	inactive	inactive	–	–	–	–	0.918 (inactive)	0.596	0.161
NC(=O)N1c2ccccc2C=Cc2ccccc21	-22.9% (inactive)	-3.8% (inactive)	inactive	inactive	inactive	inactive	inactive	inactive	inactive	inactive	–	–	–	–	–	–	–
CCN1CCc2nc(N)oc2CC1	1.51% (inactive)	1.64% (inactive)	inactive	inactive	inactive	inactive	inactive	inactive	inactive	inactive	–	–	–	–	–	–	–
CCO/C([O-])=N/c1c[n+](N2CCOCC2)no1	–	–	inactive	inactive	inactive	inactive	inactive	inactive	inactive	inactive	2.13% (inactive)	0.211% (inactive)	–	–	–	–	–
CCCCOCCOCCOCc1cc2c(cc1CCC)OCO2	4.14% (inactive)	5.71% (inactive)	inactive	inactive	inactive	inactive	inactive	inactive	inactive	inactive	–	–	–	–	–	–	–
NC(N)=NC(=O)Cc1c(Cl)cccc1Cl	–	–	inactive	12.6 µM (active)	–	–	–	–	–	–	–	–	5.62 µM (active)	5.01 µM (active)	–	–	–
CC(=O)[C@]1(O)Cc2c(O)c3c(c(O)c2[C@@H](O[C@H]2C[C@H](N)[C@H](O)[C@H](C)O2)C1)C(=O)c1ccccc1C3=O	–	–	2.82 µM (active)	1.41 µM (active)	3.55 µM (active)	3.16 µM (active)	5.62 µM (active)	5.01 µM (active)	6.31 µM (active)	11.2 µM (active)	–	–	3.55 µM (active)	11.2 µM (active)	-0.489 (inactive)	-0.953	-0.26
COCC(=O)O[C@]1(CCN(C)CCCc2nc3ccccc3[nH]2)CCc2cc(F)ccc2[C@@H]1C(C)C	–	–	7.94 µM (active)	1.12 µM (active)	0.794 µM (active)	1.26 µM (active)	3.98 µM (active)	1.26 µM (active)	0.562 µM (active)	4.47 µM (active)	–	–	3.55 µM (active)	5.01 µM (active)	–	–	–
Cc1nc2c([nH]1)c(=O)n(C)c(=O)n2Cc1ccco1	-3.89% (inactive)	-2.06% (inactive)	inactive	inactive	inactive	inactive	inactive	inactive	inactive	inactive	–	–	–	–	–	–	–
C[N+](C)(C)CCOC(=O)CCC(=O)OCC[N+](C)(C)C	1.72% (inactive)	1.32% (inactive)	inactive	inactive	inactive	inactive	inactive	inactive	inactive	inactive	–	–	–	–	–	–	–
Nc1ncn([C@@H]2O[C@H](CO)[C@@H](O)[C@H]2O)c(=O)n1	-1.52% (inactive)	6.7% (inactive)	inactive	inactive	inactive	inactive	inactive	inactive	inactive	inactive	–	–	–	–	1.1 (inactive)	0.0153	-0.332
CCN(Cc1ccncc1)C(=O)C(CO)c1ccccc1 (configuration not stated)	3.05% (inactive)	-7.78% (inactive)	inactive	inactive	inactive	inactive	inactive	inactive	inactive	inactive	–	–	–	–	–	–	–
